Experimental findings from the supplement of paper PMC8728848 are described below.

Common to all, as to assay: glycan array binding signal (z-score within array); higher = stronger binding
What all share (conditions): glycan notation: IUPAC condensed, linker removed

Assay [1] concerns the target GlcNAc(b1-2)[GlcNAc(b1-6)]Man(a1-6)[GlcNAc(b1-2)Man(a1-3)]Man(b1-4)GlcNAc(b1-4)GlcNAc. The method, boiled down:
(§1)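 The binding signal is a Z-score computed within each array and averaged over linkers. Arrays of the same protein sequence at different concentrations or buffers were also averaged together. Data originate from 3228 arrays in the Consortium for Functional Glycomics database, kept only where the protein sequence was available.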

Assay [2] concerns the target GlcNAc(b1-3)Gal(b1-4)GlcNAc(b1-2)Man(a1-3)[GlcNAc(b1-3)Gal(b1-4)GlcNAc(b1-2)Man(a1-6)]Man(b1-4)GlcNAc(b1-4)[Fuc(a1-6)]GlcNAc. A digest of the protocol: as §1
The target of assay [3] is GlcNAc(b1-3)Gal(b1-4)GlcNAc(b1-3)Gal(b1-4)GlcNAc(b1-2)Man(a1-3)[GlcNAc(b1-3)Gal(b1-4)GlcNAc(b1-3)Gal(b1-4)GlcNAc(b1-2)Man(a1-6)]Man(b1-4)GlcNAc(b1-4)[Fuc(a1-6)]GlcNAc. The method, boiled down:
as §1

The target in assay [4] is GlcNAc(b1-3)Gal(b1-4)GlcNAc(b1-3)Gal(b1-4)GlcNAc(b1-3)Gal(b1-4)GlcNAc(b1-3)Gal(b1-4)GlcNAc(b1-2)Man(a1-3)[GlcNAc(b1-3)Gal(b1-4)GlcNAc(b1-3)Gal(b1-4)GlcNAc(b1-3)Gal(b1-4)GlcNAc(b1-3)Gal(b1-4)GlcNAc(b1-2)Man(a1-6)]Man(b1-4)GlcNAc(b1-4)[Fuc(a1-6)]GlcNAc. The method, boiled down:
as §1

Assay [5] has as its target GlcNAc(b1-3)Gal(b1-4)GlcNAc(b1-3)Gal(b1-4)GlcNAc(b1-3)GalNAc. The method, boiled down:
as §1

The target of a further assay is GlcNAc(b1-4)GlcNAc. The method, boiled down: as §1
Assay [6] addresses Neu5Ac(a2-3)Gal(b1-3)GlcNAc(b1-2)Man. The method, boiled down:
as §1

Assay [7] addresses Neu5Ac(a2-3)Gal(b1-3)GlcNAc(b1-6)GalNAc. The method, boiled down: as §1
In assay [8] the target is Neu5Ac(a2-3)Gal(b1-4)GlcNAc(b1-3)GalNAc. A digest of the protocol: as §1
Assay [9] deals with Neu5Ac(a2-3)Gal(b1-4)GlcNAc(b1-6)GalNAc. A digest of the protocol: as §1
The target in assay [10] is Neu5Ac(a2-3)Gal(b1-4)[Fuc(a1-3)]GlcNAc(b1-3)GalNAc. A digest of the protocol: as §1
The target of a further assay is Neu5Ac(a2-3)GalNAc. The method, boiled down:
as §1

The target in assay [11] is Neu5Ac(a2-6)Gal(b1-4)GlcNAc(b1-2)Man(a1-3)[Neu5Ac(a2-6)Gal(b1-4)GlcNAc(b1-2)Man(a1-6)]Man(b1-4)GlcNAc(b1-4)GlcNAc. The method, boiled down:
as §1

Assay [12] deals with Neu5Ac(a2-6)Gal(b1-4)GlcNAc(b1-3)[Neu5Ac(a2-6)Gal(b1-4)GlcNAc(b1-6)]GalNAc. The method, boiled down:
as §1

Assay [13] addresses Neu5Ac(a2-6)GalNAc(b1-4)GlcNAc6S. A digest of the protocol:
as §1

In assay [14] the target is Neu5Ac(a2-8)Neu5Ac(a2-8)Neu5Ac. A digest of the protocol:
as §1

The target in another assay is Neu5Ac(b2-6)GalNAc. A digest of the protocol:
as §1

Assay [15] has as its target Neu5Gc(a2-3)Gal(b1-4)GlcNAc. The method, boiled down: as §1
Assay [16] deals with Fuc(a1-2)Gal(b1-3)GalNAc(a1-3)[Fuc(a1-2)]Gal(b1-4)GlcNAc. The method, boiled down: as §1
Assay [17] addresses Fuc(a1-2)Gal(b1-3)GlcNAc(b1-3)[Gal(b1-4)GlcNAc(b1-6)]Gal(b1-4)Glc. A digest of the protocol: as §1
For assay [18], the target named is Fuc(a1-2)Gal(b1-3)[Fuc(a1-4)]GlcNAc(b1-3)[Gal(b1-4)GlcNAc(b1-6)]Gal(b1-4)Glc. The method, boiled down:
as §1

Another assay concerns the target Fuc(a1-2)Gal(b1-4)Glc6S. A digest of the protocol: as §1
For assay [19], the target named is Fuc(a1-2)Gal(b1-4)GlcNAc(b1-2)Man(a1-3)[Fuc(a1-2)Gal(b1-4)GlcNAc(b1-2)Man(a1-6)]Man(b1-4)GlcNAc(b1-4)GlcNAc. A digest of the protocol:
as §1

Assay [20] deals with Fuc(a1-2)Gal(b1-4)GlcNAc(b1-2)[Fuc(a1-2)Gal(b1-4)GlcNAc(b1-4)]Man(a1-3)[Fuc(a1-2)Gal(b1-4)GlcNAc(b1-2)Man(a1-6)]Man(b1-4)GlcNAc(b1-4)GlcNAc. A digest of the protocol:
as §1

Assay [21] has as its target Fuc(a1-2)Gal(b1-4)GlcNAc(b1-3)Gal(b1-4)GlcNAc(b1-2)Man(a1-3)[Fuc(a1-2)Gal(b1-4)GlcNAc(b1-3)Gal(b1-4)GlcNAc(b1-2)Man(a1-6)]Man(b1-4)GlcNAc(b1-4)GlcNAc. A digest of the protocol: as §1
In assay [22] the target is Fuc(a1-2)Gal(b1-4)GlcNAc(b1-3)Gal(b1-4)GlcNAc(b1-3)Gal(b1-4)GlcNAc. A digest of the protocol:
as §1

In assay [23] the target is Fuc(a1-2)Gal(b1-4)GlcNAc(b1-6)GalNAc. The method, boiled down:
as §1

For assay [24], the target named is Fuc(a1-2)[GalNAc(a1-3)]Gal(b1-4)GlcNAc(b1-3)Gal(b1-4)GlcNAc. A digest of the protocol:
as §1

The target in assay [25] is Fuc(a1-2)[GalNAc(b1-3)]Gal. A digest of the protocol:
as §1

Assay [26] has as its target Fuc(a1-3)[Gal(b1-4)]Glc6S. The method, boiled down: as §1
For assay [27], the target named is Fuc(a1-3)[Gal(b1-4)]GlcNAc. The method, boiled down:
as §1

Assay [28] has as its target Fuc(a1-3)[Gal3S(b1-4)]GlcNAc6S. A digest of the protocol: as §1
The target of assay [29] is Gal(a1-3)[Gal(a1-4)]Gal(b1-4)GlcNAc. The method, boiled down:
as §1

The target in another assay is Gal(a1-4)Gal(b1-4)Glc. The method, boiled down: as §1
The next assay deals with Gal(a1-4)GlcNAc. The method, boiled down: as §1
For another assay, the target named is Gal(a1-6)Glc. A digest of the protocol: as §1
The target in assay [30] is Gal(b1-3)GalNAc(b1-4)Gal(b1-4)Glc. A digest of the protocol: as §1
The next assay has as its target Gal(b1-3)GlcNAc. The method, boiled down:
as §1

The target of assay [31] is Gal(b1-3)[Fuc(a1-4)]GlcNAc. A digest of the protocol:
as §1

For assay [32], the target named is Gal(b1-3)[Fuc(a1-4)]GlcNAc(b1-3)Gal(b1-3)[Fuc(a1-4)]GlcNAc. A digest of the protocol:
as §1

Assay [33] addresses Gal(b1-3)[Neu5Ac(a2-6)]GlcNAc(b1-4)Gal(b1-4)Glc. The method, boiled down:
as §1

The next assay concerns the target Gal(b1-4)Glc6S. A digest of the protocol: as §1
Assay [34] has as its target Gal(b1-4)GlcNAc(b1-2)Man(a1-3)[Gal(b1-4)GlcNAc(b1-2)Man(a1-6)][Gal(b1-4)GlcNAc(b1-4)]Man(b1-4)GlcNAc(b1-4)[Fuc(a1-6)]GlcNAc. A digest of the protocol:
as §1

For assay [35], the target named is Gal(b1-4)GlcNAc(b1-3)Gal(b1-4)GlcNAc(b1-2)[Gal(b1-4)GlcNAc(b1-3)Gal(b1-4)GlcNAc(b1-6)]Man(a1-6)[Gal(b1-4)GlcNAc(b1-3)Gal(b1-4)GlcNAc(b1-2)Man(a1-3)]Man(b1-4)GlcNAc(b1-4)[Fuc(a1-6)]GlcNAc. The method, boiled down:
as §1

Assay [36] concerns the target Gal(b1-4)GlcNAc(b1-3)Gal(b1-4)GlcNAc(b1-3)Gal(b1-4)GlcNAc(b1-3)Gal(b1-4)GlcNAc(b1-3)Gal(b1-4)GlcNAc(b1-2)[Gal(b1-4)GlcNAc(b1-3)Gal(b1-4)GlcNAc(b1-3)Gal(b1-4)GlcNAc(b1-3)Gal(b1-4)GlcNAc(b1-3)Gal(b1-4)GlcNAc(b1-6)]Man(a1-6)[Gal(b1-4)GlcNAc(b1-3)Gal(b1-4)GlcNAc(b1-3)Gal(b1-4)GlcNAc(b1-3)Gal(b1-4)GlcNAc(b1-3)Gal(b1-4)GlcNAc(b1-2)Man(a1-3)]Man(b1-4)GlcNAc(b1-4)[Fuc(a1-6)]GlcNAc. The method, boiled down:
as §1

The next assay has as its target Gal4S6S(b1-4)GlcNAc. The method, boiled down:
as §1

Assay [37] concerns the target GalNAc(a1-3)GalNAc(b1-3)Gal(a1-4)Gal(b1-4)GlcNAc. A digest of the protocol:
as §1

The target of assay [38] is GalNAc(b1-4)GlcNAc(b1-2)Man(a1-3)[GalNAc(b1-4)GlcNAc(b1-2)Man(a1-6)]Man(b1-4)GlcNAc(b1-4)GlcNAc. The method, boiled down: as §1

This is one part of a sample in which the strongest signals are shown more often than they occur.

B1: ClecSol-Fc (Cryptosporidium parvum) (protein)
chain: CPEGWISNGEKTRCFKLVTFDRPRTFSHGFKACNDLGGTEVETRRRNGSKETNEYPVTLASVYKLSDEEAIRRTLVEQGDIHKTANGCFVGLRKYAFFRYPPGWYWIDSGSPVSVRDSEINWTSSYNASWLLRFKFPFEKCGFFDIGGLGRRPCWLIDSELSCAVCGTVAYDSGGLNPNKYSELIKQTDEIISKEPKLDLPGYNNLNCTDAWENNLSVGLCQNVSNILDSAWSSYQSSLNFPSINFNWKEDSTNEGGDQVYHNSYLDLPRYKQKKTFYWDQDPGTIPALSDEMKLIGLSAQPTYHPLDRSSSGSFESDSTESGRANEERNDTLEEMIYKQSSDSIEDILVPVTKPIFSDYSSIGRNSGVEEVYSSNVSTISSKGVVFPNTTTSSDNDFTKNNPANSSKHTSTSTTTNTTTTTTRTTTTTTTTTTTTTTTTTTTTETTTTKKSTTATKNTTTT
With B1, the “glycan array binding signal (z-score)” value in [1] was -0.117; in assay [2], 0.693; in [3], -0.079; in assay [4], 0.18; in [5], 0.074; with GlcNAc(b1-4)GlcNAc, 5.31. In addition, the “glycan array binding signal (z-score)” value in assay [6] is -0.101; in assay [7], -0.123; in assay [8] it was -0.229; in assay [9] it was -0.11; in assay [10], -0.101; in the assay with Neu5Ac(a2-3)GalNAc, 0.005. Further, the “glycan array binding signal (z-score)” value in assay [11] was -0.172; in assay [12], -0.216; in assay [13], -0.03; in assay [14], 0.518; with Neu5Ac(b2-6)GalNAc it was -0.003; in assay [15], -0.119.

B2: Vd7LysM (Verticillium dahliae) (protein)
chain: RRGPEPKYPPAAGTSSYCSYWVDYEGDKSCSRVLEDNVVVLKDFARWNPTVGADCSGIKAGNSYCVEAFGEPEPIEVTTTTRAATTTTQPTATTTTFANGIATPQPTQSGMVTNCNKFHWIAEGVSCSQVISFQKITLADFVKWNPSVKSDCSGMWAGVNVCVGVVGSSTDTAKPTTTAPSNGVVTPQPTQPSMVTNCNKFHWIAKGVTCQQVISYQKISLADFVKWNPSVLSDCSGMWAEVQVCVGVIGSTPTTLATTTTTAGNGVSTPLPTQPGMVTNCAKFHWVAKGVTCNQIYSFQKITLEQFVSYNPTVKSDCSGMQAEVQVCVGLIAGTTPTTTRPPTTTAPGNGVSTPQPTQPGMVTNCAKFHWVAKGVTCNQIYSFQKITLEQFVSFNPTVKSDCTGMQAEVNVCVGLIGGNPTPTQTGNGIATPTPIQPGMVSNCKKFHWIAQGVTCQQVISFQKITLADFVKWNTGVGSDCRTMWAETNVCVGV
As for B2, the “glycan array binding signal (z-score)” value in assay [16] was -0.691; in assay [17] it was -0.772; in assay [18], -1.91; with Fuc(a1-2)Gal(b1-4)Glc6S, 2.67; in assay [19] it was 2.13; in [20] it was -0.492. Besides, the “glycan array binding signal (z-score)” value came out at 0.254 in assay [21]; 3.25 in assay [22]; 0.512 in [23]; 1.94 in [24]; 0.38 in [25]; 0.721 in assay [26]. Besides, the “glycan array binding signal (z-score)” value in assay [27] is -0.68; in [28], 1.04; in [29], -0.317; with Gal(a1-4)Gal(b1-4)Glc, 3.04; with Gal(a1-4)GlcNAc it was 0.386; in the assay with Gal(a1-6)Glc, -1.58. The “glycan array binding signal (z-score)” value in [30] was 2.86; with Gal(b1-3)GlcNAc, -0.186; in assay [31], -0.618; in assay [32] it was 1.63; in assay [33], -0.885; with Gal(b1-4)Glc6S, 0.592. Moreover, the “glycan array binding signal (z-score)” value was -0.393 in assay [34]; 2.56 in [35]; 4.04 in assay [36]; 0.198 with Gal4S6S(b1-4)GlcNAc; 0.706 in assay [37]; -1.23 in assay [38].
